The test system of one test is HEK293. As to the kind of experiment: Cytotoxic Profiling of Annotated Libraries Using Quantitative High-Throughput Screening (AID 1296008). Further: potency means the concentration at half of the fitted maximal effect. On max response: on the % scale 0 is the no-effect control and ±100 the full control effect. To be noted: Five cell lines viability, CellTiter-Glo ATP luminescence, 48-72 h; max response: stronger effect = lower value. The method in brief:
(§1)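 Cytotoxicity was measured as CellTiter-Glo ATP luminescence, read after 10 min at room temperature. Compound treatment of the cells lasted 48 or 72 hr at 37 degrees Celsius in a qHTS format.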
In general terms: ATP-based viability assays read luminescence as a measure of living cells.

The subject of a further test is MCC-13. As to the kind of experiment: qHTS assay to identify novel small-molecules to repurpose for Merkel cell carcinoma treatment (AID 1296009). On activity change, negative = cytotoxicity: on the % scale 0 is the no-effect control and ±100 the full control effect. To be noted: MCC and control cell lines, CellTiter-Glo viability, 72 h; series mostly up to 46 µM. The method in brief:
(§2)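 Cell viability measured by CellTiter-Glo following 72 hr compound treatment at 37 degree celsius, with NPC and MIPE libraries tested in 8- and 11-point concentration series.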

The next test concerns MCC-26. The description is as above. To be noted: MCC and control cell lines, CellTiter-Glo viability, 72 h; series mostly up to 46 µM. The method, boiled down:
as §2

Another test has as its system W2. As to the kind of experiment: qHTS profiling for inhibitors of Plasmodium falciparum proliferation (AID 504749). Further: potency means the concentration at half of the fitted maximal effect. Particulars: P. falciparum in erythrocytes, SYBR Green DNA, 72 h; series mostly up to 28.7 µM. The method in brief:
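In a 72 h erythrocytic culture (37 C, humidified, 5% CO2) at 2.5% hematocrit and 0.3% starting parasitemia, compounds were tested; SYBR Green I in detergent lysis buffer stained parasite DNA overnight.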
For orientation: qHTS replaces the single test concentration by a dilution series.

For a further test, the system named is KB-3-1. As to the kind of experiment: Cytotoxic Profiling of Annotated Libraries Using Quantitative High-Throughput Screening (AID 1296008). Further: potency means the concentration at half of the fitted maximal effect. On max response: on the % scale 0 is the no-effect control and ±100 the full control effect. Particulars: Five cell lines viability, CellTiter-Glo ATP luminescence, 48-72 h; max response: stronger effect = lower value. The method, boiled down: as §1
The subject of the next test is NIH3T3. Described as above. To be noted: Five cell lines viability, CellTiter-Glo ATP luminescence, 48-72 h; max response: stronger effect = lower value. The method, boiled down:
as §1

Test [1] relates to HaCat. The description is as above. To be noted: Five cell lines viability, CellTiter-Glo ATP luminescence, 48-72 h; max response: stronger effect = lower value. The method in brief: as §1
Test [2] deals with HACAT. As to the kind of experiment: qHTS assay to identify novel small-molecules to repurpose for Merkel cell carcinoma treatment (AID 1296009). On activity change, negative = cytotoxicity: on the % scale 0 is the no-effect control and ±100 the full control effect. To be noted: MCC and control cell lines, CellTiter-Glo viability, 72 h; at 44.8 µM (top of the series) unless noted. The method, boiled down:
as §2

For the next test, the system named is HEK293T. The description is as above. Particulars: MCC and control cell lines, CellTiter-Glo viability, 72 h; at 44.8 µM (top of the series) unless noted. The method in brief: as §2

The source of these data is PubChem BioAssay (NCATS).

Values joined by “and” are separate entries in the source; they are usually repeats but may differ in a detail not shown here. Equal values may be shown once. Inconclusive results are not listed. A number with no mark means an inactive call. Active and inactive are the calls of the source. The call rests on the fitted dose curve; in most records, active means well fitted inhibition curve with a large enough effect; inconclusive means small, poorly fitted or top-dose-only effect; inactive means flat fitted curve, though single readings scatter.
Further: nearly all actives have a fitted effect of over 60% in size.

For the compound `CNC1CCC(N(Cc2cccc(-c3ccncc3)c2)C(=O)c2sc3ccccc3c2Cl)CC1` (stereo unspecified), the Potency in the test on HEK293 is 8.33 µM (active) and 7.31 µM (active). The Potency result with MCC-13 and in the test on MCC-26 was “inactive” throughout.
On to `CC(C)C[C@@H](C(=O)N[C@H](C(=O)OC1CCCC1)c1ccccc1)[C@H](O)C(=O)NO`, for which, in the test with HEK293, the Potency was 18.7 µM (active). Besides, the Potency result in the test with MCC-13 and in the test with MCC-26 was “inactive” throughout.
For the compound `Fc1ccc(C(c2ccc(F)cc2)N2CCN(CC=Cc3ccccc3)CC2)cc1`, the Potency in the test with W2 is 8.49 µM (active). The Potency entry in the test on MCC-13 and in the test with MCC-26 was “inactive” in each case.
As for `CC1(C)OC2CC3C4CC(F)C5=CC(=O)C=CC5(C)C4C(O)CC3(C)[C@]2(C(=O)CO)O1` (stereo partly specified), the Potency result in the test with MCC-13 and in the test with MCC-26 was “inactive” in each case.
`NC(=O)c1noc([C@H](CCCC2CCCCC2)CC(=O)NO)n1`: the max response with KB-3-1 is -19.6% and 9.75%. Also, the Potency in the test with NIH3T3 is 18.7 µM (active) and 16.4 µM (active). The Potency entry in the test with MCC-26 was “inactive”.
For the compound `CN1C(=O)C[C@H](C(=O)N[C@@H](Cc2cnc[nH]2)C(=O)N2CCC[C@@H]2C(N)=O)NC1=O`, in the test on HaCat [1], the max response was -3.47%. In addition, the compound was called inactive in the test with KB-3-1 and with NIH3T3. In addition, the Potency result in the test with MCC-13 and with MCC-26 was “inactive” each time.
Consider `Cc1ccccc1C(=O)c1ccc(Nc2ccc(Br)cc2N)cc1Cl`, for which the figures for the max response with HaCat [1] and with NIH3T3 were -2.01% and -21.7%, respectively. Besides, the Potency result with MCC-13 and with MCC-26 was “inactive” each time.
On to `COc1cc2c(cc1Cc1cccc(Cl)c1F)c(=O)c(C(=O)O)cn2[C@H](CO)C(C)C`, for which the max response in the test on HaCat [1] is -24.6%. The Potency result in the test with MCC-26 is “inactive”.
`CNC(=O)[C@H](Cc1ccccc1)NC(=O)[C@H](CC(C)C)[C@H](CSc1cccs1)C(=O)NO`: the Potency in the test with HaCat [1] was 13.2 µM (active). Moreover, the max response in the test on KB-3-1 is 2.61%; with NIH3T3, 0.205%. Besides, the Potency result in the test with MCC-13 and in the test with MCC-26 was “inactive” each time.
Regarding `CN(C)CCCNC(=O)c1ccc(-c2cc(O)c3ncccc3c2)cc1`, the results for the max response in the test on HaCat [1] and in the test with NIH3T3 were -4.67% and -2.36%, respectively. The Potency result in the test on MCC-13 and in the test with MCC-26 was “inactive” in each case.
On to `C[C@@H]1[C@H](C)CC[C@]2(C(=O)O)CC[C@]3(C)C(=CC[C@@H]4[C@@]5(C)CC[C@H](O)C(C)(C)[C@H]5CC[C@]43C)[C@@H]12`, for which the outcome in the test with HACAT [2] and in the test with HEK293T was “inactive [at 92 µM]” throughout. Moreover, the Potency result in the test with MCC-13 and with MCC-26 was “inactive” throughout.
In the case of `CN1CCC[C@H]1CCO[C@](C)(c1ccccc1)c1ccc(Cl)cc1`, the compound was called inactive with HaCat [1] and in the test with HACAT [2]. Moreover, the values for the max response in the test on KB-3-1 and with NIH3T3 were -5.55% and -18.8%, respectively. For the same compound, the Potency entry in the test on MCC-13 and in the test with MCC-26 was “inactive” throughout.
Regarding `CN(C)CC[C@H](CSc1ccccc1)Nc1ccc(S(=O)(=O)NC(=O)c2ccc(N3CCN(Cc4ccccc4-c4ccc(Cl)cc4)CC3)cc2)cc1[N+](=O)[O-]`, in the test with HaCat [1], the Potency was 18.7 µM (active). The max response in the test on KB-3-1 is 2.51%. For the same compound, the Potency result with MCC-13 and in the test with MCC-26 was “inactive” throughout.
For the compound `CN[C@H]1[C@@H](O[C@@H]2[C@H](O[C@@H]3[C@@H](O)[C@@H](O)[C@@H](N=C(N)N)[C@@H](O)[C@@H]3N=C(N)N)O[C@H](C)[C@@]2(O)C=O)O[C@@H](CO)[C@@H](O)[C@H]1O`, the call in the test on KB-3-1 was inactive. The results for the activity change, negative = cytotoxicity in the test with MCC-13 and in the test on MCC-26 were 0.63% [at 9.22 µM] and -1.52% [at 9.22 µM], respectively.
On to `COc1ccc2nc3cc(Cl)ccc3c(Nc3cc(CN4CCCC4)c(O)c(CN4CCCC4)c3)c2n1`, for which the compound was called inactive in the test with HaCat [1] and in the test on HACAT [2]. In addition, in the test on NIH3T3, the max response was -1.17%. Besides, the Potency result with MCC-13 and in the test on MCC-26 was “inactive” in each case.
In the case of `CC(C)(F)C[C@H](N[C@@H](c1ccc(-c2ccc(S(C)(=O)=O)cc2)cc1)C(F)(F)F)C(=O)NC1(C#N)CC1`, the result with HaCat [1] and with HACAT [2] was inactive. Moreover, the max response with KB-3-1 is 7.07%; in the test on NIH3T3, -18%. Further, the Potency entry in the test on MCC-13 and in the test on MCC-26 was “inactive” each time.
Regarding `CC(C)N(CCCNC(=O)Nc1ccc(C(C)(C)C)cc1)C[C@H]1O[C@@H](n2cc(Br)c3c(N)ncnc32)[C@H](O)[C@H]1O`, in the test with HaCat [1], the max response is -6.68%. Moreover, the Potency with KB-3-1 is 26.4 µM (active). Also, the Potency entry with MCC-13 and with MCC-26 was “inactive” each time.
